Assay results from PubChem BioAssay (EPA / NIEHS).
Activity calls are given as the source filed them. How the source made its calls: active means hit-call score of the fitted dose curve at least 0.9, where 1 is the maximum; inactive means score below 0.9.

Read-out: Glutathione S-transferase M3 (GSTM3), GSTM3 (gene 2947)
Assay: LTEA_HepaRG_GSTM3: Life Technologies and Expression Analysis (LTEA) Assay for Glutathione S-transferase M3 (GSTM3) using HepaRG (AID 2283501)
Details: mRNA level, 48 h; actives raise or lower the signal
Experimental: LTEA_HepaRG is a cell based, multiplexed-readout assay that uses HepaRG, a human liver cell line, with measurements taken at 48 hours after chemical dosing on a 96-well plate.LTEA_HepaRG_GSTM3 is one of 102 assay component(s) measured in the LTEA HepaRG cell culture assay. It is a marker of Oxidative Stress.Data from the assay component LTEA_HepaRG_GSTM3 was analyzed into 1 endpoint. This assay endpoint, LTEA_HepaRG_GSTM3, was analyzed with bidirectional fitting relative to DMSO as the negative control and baseline of activity. Using a type of inducible reporter, measures of mRNA induction for gain or loss-of-signal activity can be used to understand regulation of transcription factor activity. To generalize the intended target to other relatable targets, this assay endpoint is annotated to the transferase intended target family, where the subfamily is alkyl and aryl transferase.
A total of 1060 chemcials from the ToxCast library were tested in eight-point concentration-response experiments. Cell culture and cytotoxicity assays were conducted at Thermo Fisher Scientific's Custom Services facility (Madison, WI). A single lot of human HepaRG cells (Thermo Fisher Scientific, Frederick, MD) was used for the cell culture experiments. 96-well format collagen type I coated plates of human HepaRG cells were prepared using established methods. Briefly, cryopreserved HepaRG cells were thawed, plated at a density of approximately 100,000 cells/well in HepaRG Thaw, Plate, and General Purpose media (HPRG770, Thermo Fisher Scientific), and incubated for 48 hours. 0.5% DMSO was selected as vehicle control to balance the requisite need of DMSO in HepaRG cultures to maintain differentiation (for example, baseline metabolism, proportions of hepatocytes vs. cholangiocytes), while enabling further hepatic receptor pathway activation (for example, PXR and CAR) in response to chemical exposure. 48 hours after plating, the culture medium was replaced with HepaRG Serum-Free Incudtion Media. Cells were exposed to each test chemical in duplicate and maintained in CO2 incubators for another 48 hours. Chemical plates were thawed to room temperature and 200x concentrations of treatment groups were prepared. 8-point conentration-reponse curves were made with the highest exposure at 100 uM, followed by half-log dilutions, all in 0.5% DMSO. Each test plate contained variouse controls, induction positive controls (1mM phenobarbital), cytotoxicity positive controls ([…] aflatoxin B1), vehicle controls (0.5% DMSO), and total lysis controls (0.5% DMSO). Cell morphology images were taken using an Essen IncuCyte FLR automated microscope, with six 96-well plates imaged in about 24 minutes. Images were captured and exported and JPEG files. Spent culture media was transfered to black-well plates for the LDH assay, and remaining media was sorted at -80 C for later use. Cells were treated with RLT buffer and frozen until shipped for gene expression analysis. Total RNA was isolated from the cell suspension in 75 uL of Buffer RLT (Qiagen, Germantown, MD 20874) by Quintiles/Expression Analysis (Durham, NC) using a custom isolation procedure. Total RNA from each plate well was transferred to a preamplification plate. Fluidigm's 96.96 Dynamic ArrayTM (Fluidigm, Amsterdam, the Netherlands) technology was used for gene expression analyses by quantitative reverse transcription polymerase chain reaction (qRT-PCR, performed by Quintiles/Expression Analysis, Durham, NC)89. Standard TaqManTM Assays (Applied Biosystems/ThermoFisher Scientific, Foster City, CA) were used to assess the expression of 93 genes selected based on their selectivity and sensitivity to important hepatic receptors known to be modulated by environmental chemicals; importance in human hepatocyte functionality; and hepatotoxicity. […]

| Compound | outcome | AC50 |
| --- | --- | --- |
| COP(=O)(OC)C(O)C(Cl)(Cl)Cl (stereo not given) | inactive | – |
| CC(Oc1cccc(Cl)c1)C(=O)O (stereo not given) | inactive | – |
| CCOC(=O)COc1cc(-c2nn(C)c(OC(F)F)c2Cl)c(F)cc1Cl | inactive | – |
| CCCCN(CC)c1c([N+](=O)[O-])cc(C(F)(F)F)cc1[N+](=O)[O-] | inactive | – |
| CCOP(=O)(NC(C)C)Oc1ccc(SC)c(C)c1 (stereo not given) | inactive | – |
| CC(C)N(C(=O)SCC(Cl)=C(Cl)Cl)C(C)C | inactive | – |
| CCCCOC(=O)[C@@H](C)Oc1ccc(Oc2ccc(C#N)cc2F)cc1 | inactive | – |
| N#CSCSC#N | inactive | – |
| Cc1nn(-c2cc(NS(C)(=O)=O)c(Cl)cc2Cl)c(=O)n1C(F)F | inactive | – |
| CCOP(=S)(OCC)OC(Cl)C(Cl)(Cl)Cl (stereo not given) | inactive | – |
| CCCCSP(=O)(SCCCC)SCCCC | inactive | – |
| CON=C(C(=O)OC)c1ccccc1CON=C(C)c1cccc(C(F)(F)F)c1 | inactive | – |
| O=C(O)c1cc(Oc2ccc(C(F)(F)F)cc2Cl)ccc1[N+](=O)[O-] | inactive | – |
| CCOP(=S)(Oc1cnc(C(C)(C)C)nc1)OC(C)C (stereo not given) | inactive | – |
| CC(=NC#N)N(C)Cc1ccc(Cl)nc1 | inactive | – |
| CC(COc1ccc(Oc2ccccc2)cc1)Oc1ccccn1 (stereo not given) | inactive | – |
| C#CC(C)(C)NC(=O)c1cc(Cl)cc(Cl)c1 | inactive | – |
| CC(C)=CC1C(C(=O)OCN2C(=O)C3=C(CCCC3)C2=O)C1(C)C (stereo not given) | inactive | – |
| CCCOc1nn(C(=O)NS(=O)(=O)c2ccccc2C(=O)OC)c(=O)n1C | inactive | – |
| COP(=O)(OC)SCn1c(=O)oc2cc(Cl)cnc21 | inactive | – |

| Compound | outcome | AC50 |
| --- | --- | --- |
| C[Si](Cn1cncn1)(c1ccc(F)cc1)c1ccc(F)cc1 | – | 74.9 µM (active) |
| COc1cccc(C(=O)NN(C(=O)c2cc(C)cc(C)c2)C(C)(C)C)c1C | inactive | – |
| CC[C@H](C)[C@H]1O[C@]2(C=C[C@@H]1C)C[C@@H]1C[C@@H](C/C=C(\C)[C@@H](O[C@H]3C[C@H](OC)[C@@H](O[C@H]4C[C@H](OC)[C@@H](NC)[C@H](C)O4)[C@H](C)O3)[C@@H](C)/C=C/C=C3\CO[C@@H]4[C@H](O)C(C)=C[C@@H](C(=O)O1)[C@]34O)O2 | inactive | – |
| CCCSP(=O)(OCC)SCCC | inactive | – |
| CN(C)NC(=O)CCC(=O)O | inactive | – |
| CC(C1CC1)C(O)(Cn1cncn1)c1ccc(Cl)cc1 (stereo not given) | inactive | – |
| CCOC(=O)CC(SP(=O)(OC)OC)C(=O)OCC (stereo not given) | inactive | – |
| FC(F)C(F)(F)OCC(Cn1cncn1)c1ccc(Cl)cc1Cl (stereo not given) | – | 73.6 µM (active) |
| COP(=O)(OC)OC(Br)C(Cl)(Cl)Br (stereo not given) | inactive | – |
| S=C1NCCN1 | inactive | – |
| C#CCC1=C(C)C(OC(=O)C2C(C=C(C)C)C2(C)C)CC1=O (stereo not given) | inactive | – |
| CC1=NNC(=O)N(/N=C/c2cccnc2)C1 | inactive | – |
| CCOP(=S)(OCC)Oc1ccc([N+](=O)[O-])cc1 | inactive | – |
| O=c1ccc(=O)[nH][nH]1 | inactive | – |
| CNC(=O)ON=C(C)SC | inactive | – |
| Nc1nc(N)nc(NC2CC2)n1 | inactive | – |
| CCOP(=S)(OCC)Oc1ccc2c(C)c(Cl)c(=O)oc2c1 | inactive | – |
| CCc1cccc(C)c1N(C(=O)CCl)C(C)COC (stereo not given) | inactive | – |
| CC1(C(=O)Nc2ccc(O)c(Cl)c2Cl)CCCCC1 | inactive | – |
| C[N+]1(C)CCCCC1 | inactive | – |
